From PubChem BioAssay AID1645860 (Buhrlage Lab, Dana-Farber Cancer Institute and Novartis …, 2021) come the findings set out here.

The structures appear in SMILES notation. Hit rate of the full screen: of about 47,000 compounds, about 2,500 (5.3%) were called active. The list comes from a sample in which actives are over-represented; it also holds similar structures and randomly drawn compounds. Values without a mark were called inactive. Rule as the data show it: active = inhibition above about 30%; inactive = the rest.

As usually defined, the inhibition is the change of the read-out against control, counted positive when it falls.

The target of the assay is Ubiquitin carboxyl-terminal hydrolase 30 (Homo sapiens) (UniProt Q70CQ3). The assay can be described thus: inhibitors of human USP30 deubiquitinase (AID 1645860). As to conditions: purified USP30, Ub-rhodamine cleavage fluorescence; at 25 µM; active compounds read high.
Ubiquitin carboxyl-terminal hydrolase 30 (Homo sapiens), sequence (Q70CQ3 whole entry, looked up): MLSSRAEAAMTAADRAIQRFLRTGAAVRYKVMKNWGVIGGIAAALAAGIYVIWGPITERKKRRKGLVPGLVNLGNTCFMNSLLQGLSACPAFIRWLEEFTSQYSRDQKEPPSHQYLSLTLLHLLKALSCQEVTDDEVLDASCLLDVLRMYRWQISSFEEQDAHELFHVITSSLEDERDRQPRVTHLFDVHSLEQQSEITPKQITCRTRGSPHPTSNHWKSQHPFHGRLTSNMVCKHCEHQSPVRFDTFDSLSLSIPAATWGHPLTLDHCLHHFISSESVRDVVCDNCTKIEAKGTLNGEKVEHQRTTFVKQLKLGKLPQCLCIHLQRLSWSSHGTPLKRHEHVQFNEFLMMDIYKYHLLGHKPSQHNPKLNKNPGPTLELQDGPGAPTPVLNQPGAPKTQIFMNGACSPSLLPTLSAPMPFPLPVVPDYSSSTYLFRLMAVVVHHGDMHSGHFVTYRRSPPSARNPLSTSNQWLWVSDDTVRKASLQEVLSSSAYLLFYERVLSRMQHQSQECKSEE
Consider `O=C(NCC1CC1)c1nc(-c2ccc3[nH]ccc3c2)no1`, for which the inhibition is 0.789%.

As for `CN1CCc2c(sc3nc(SCCc4ccccc4)n(-c4ccccc4)c(=O)c23)C1`, the inhibition is -152%.

Take `CCOc1ccc(CC(=O)N2CCN(c3ccc(OC)nn3)CC2)cc1`: the inhibition was -11.9%.

For `CCOc1ccc2nc(NC(=O)CN3CCC(C(N)=O)CC3)sc2c1`, the inhibition was -1.04%.

Take `CC(C)(C)C(=O)Cn1c(=O)n(Cc2ccco2)c(=O)c2ccccc21`: the inhibition was 1.71%.

With `COc1ccc(SCc2nc(N)nc(Nc3ccccc3)n2)cc1`, the inhibition is -33%.

For `O=C(O)c1ccc(S(=O)(=O)N2CCC(Cc3ccccc3)CC2)cc1`, the inhibition was -5.01%.

Consider `Cc1cc2c(cc1S(=O)(=O)N1CCC(C(=O)N(C)Cc3ccco3)CC1)OCC(=O)N2`, for which the inhibition is 26.1%.

Turning to `Cc1cc(C(=O)CSc2nnc(-c3ccc(F)cc3)n2C)c(C)n1C`, the inhibition is -35%.

On to `CC1CCN(S(=O)(=O)N2CCCC(C(=O)Nc3cc(F)ccc3F)C2)CC1` (stereo unspecified), for which the inhibition is 18.2%.

On to `Nc1ccc(C(=O)OCC(=O)NC2CCCc3ccccc32)cc1[N+](=O)[O-]` (stereo unspecified), for which the inhibition is 31.6% (active).

As to `Cc1ccc(NC(=O)C(OC(=O)c2ccc(S(=O)(=O)N3CCCC3)cc2)c2ccccc2)cc1` (stereo unspecified), the inhibition is 0.818%.

For the compound `O=c1c2[nH]c3ccc(Cl)cc3c2ncn1Cc1cccnc1`, the inhibition was -14.2%.

As for `COc1ccc(CNC(=O)c2ccccc2-c2ncc(-c3ccccc3)o2)cc1`, the inhibition was -5.92%.

For the compound `Cc1ccc(NC(=O)Cn2c(N3CCCC3)nc(C)cc2=O)cc1`, the inhibition was 18.2%.

Turning to `O=C(NC1CCCCCC1)c1nc(Cn2cnc3ccccc3c2=O)no1`, the inhibition was 9.85%.

Turning to `CCCOc1ccc(C2Nc3ccccc3S(=O)(=O)N2Cc2ccccc2)cc1OCC` (stereo unspecified), the inhibition is 11%.

As to `CC(C)c1ccc(C(=O)N2CCN(c3cnn4cnnc4c3)CC2)cc1`, the inhibition was -7.33%.

For the compound `CC(=O)Nc1onc(C)c1-c1ccc(C)c(S(=O)(=O)Nc2ccccc2)c1`, the inhibition was -17.6%.

As for `COc1cc(C(=O)Nc2ccc(-c3nc4cnccc4o3)cc2)cc(OC)c1OC`, the inhibition is 14.2%.

As for `CC(O)CNc1ncnc2c1oc1nc(C(C)C)c3c(c12)CCC3` (stereo unspecified), the inhibition is 38.1% (active).

Consider `CC(C)(C)C(=O)N1CCC2(COCc3cnc(NCc4ccco4)nc32)C1` (stereo unspecified), for which the inhibition is 2.12%.

As to `Cc1ccc(-c2nc(-c3cccc(-c4ccnn4C)c3)no2)cc1`, the inhibition was 4.68%.

In the case of `CCc1nc(SCC(=O)Nc2cc(Cl)ccc2Cl)c2oc3ccccc3c2n1`, the inhibition was 20%.

Regarding `CCOc1ccc2[nH]c3c(=O)n(Cc4cccnc4)cnc3c2c1`, the inhibition is 22%.

For the compound `Cc1ccc(NC(=O)CCn2cnc3c2c(=O)n(C)c(=O)n3C)cc1`, the inhibition was 1.79%.

For the compound `Cc1nn(-c2ccc(F)cc2F)c2c1C(C(=O)c1cc3ccccc3o1)CC(=O)N2` (stereo unspecified), the inhibition is 33.3% (active).

Turning to `O=C(C1CCCCC1)N1CCN(c2ncnc3c2nnn3Cc2ccccc2)CC1`, the inhibition is 43.1% (active).

For `CCC(=O)N1CCc2cc(S(=O)(=O)NC(Cc3ccccc3)C(=O)Nc3ccccc3OC)ccc21` (stereo unspecified), the inhibition is -0.729%.

For the compound `O=C(COc1ccccc1Cl)NCC(c1ccco1)N1CCOCC1` (stereo unspecified), the inhibition is -52.2%.

In the case of `CC(C)NC(=O)CN1C(=O)CC(C)Sc2ccc(S(=O)(=O)N3CCCCC3)cc21` (stereo unspecified), the inhibition is 86.3% (active).

`CCc1ccccc1N1C(=O)CN(S(C)(=O)=O)CC1(C)C(=O)NC1CCCCC1` (stereo unspecified): the inhibition is 19.9%.

Regarding `Cc1ccc(-c2cc(C(F)F)n3ncc(C(=O)NCC(C)C)c3n2)cc1`, the inhibition is 38.7% (active).

In the case of `CC(C)c1ccc(NC(=O)C[n+]2cc(-c3ccc(F)cc3)n3c2CCC3)cc1`, the inhibition is 41.8% (active).

`O=C(Nc1ccc(C(F)(F)F)cc1)N1CCc2[nH]cnc2C1c1ccncc1` (stereo unspecified): the inhibition is 13%.

For `CC(NC(=O)c1nc2n(n1)-c1ccccc1S(=O)(=O)N2)c1cc2ccccc2o1` (stereo unspecified), the inhibition was 0.0682%.

With `Cc1ccccc1-c1nc(-c2cccc(OCC(=O)N3CCOCC3)c2)no1`, the inhibition is 44.8% (active).

As for `COc1ccc(NC(=O)c2sc(N3CCOCC3)nc2-c2ccccc2)c(OC)c1`, the inhibition was 48.1% (active).

For `COc1ccc(-c2nn(-c3ccccc3)cc2C(=O)N2CCCCC2)cc1`, the inhibition was -1.66%.

In the case of `CN1CCN(S(=O)(=O)c2cccc(C(=O)Nc3cccc(S(N)(=O)=O)c3)c2)CC1`, the inhibition was 7.83%.

`O=C([C@H]1CCCO1)N1C[C@H](OCc2cccnc2)[C@H]2COC[C@H]21`: the inhibition was 2.01%.

Regarding `Cn1ccc(-c2cc(C(=O)NC3CC3)c3ccccn23)n1`, the inhibition was -423%.

For the compound `CC(C)Cc1cc(C(=O)N2CCOC(c3nccnc3N)C2)n(C)n1` (stereo unspecified), the inhibition was 10.1%.

For `CCC(Oc1ccccc1)C(=O)NCc1ccc2c(c1)OCO2` (stereo unspecified), the inhibition was 21.1%.

As for `COc1ccc(CC(=O)Nc2cnc(-c3ccccc3)nc2)cc1`, the inhibition is -102%.

Take `Cc1cc(F)ccc1NC(=O)c1cc(C2CC2)n2nccc2n1`: the inhibition was -33.1%.

Regarding `O=C(OCC(=O)N1CCc2ccccc21)c1cccc([N+](=O)[O-])c1`, the inhibition was -2.1%.

`COc1ccc(CNC(=O)c2cccc3cccnc23)cc1`: the inhibition was -9.33%.

For `CSc1cccc(NC(=O)COc2ccc(C(=O)c3ccccc3)cc2)c1`, the inhibition is -4.48%.

With `CC(C)[C@H](NC(=O)N1CCn2c1nc1ccccc12)C(=O)NC1CC1`, the inhibition is 16%.

As to `COc1cccc(NC(=O)C(C#N)C(=O)C2CC2c2cccc(C)c2)c1` (stereo unspecified), the inhibition is 31.3% (active).

Turning to `COCCN1CC(C(=N)N)C(=O)NC1=O` (stereo unspecified), the inhibition was -45.1%.

In the case of `CC1(C)Cc2c(c(-c3ccco3)nc3sc4c(SCCCc5ccccc5)ncnc4c23)CO1`, the inhibition was 11.9%.

With `Cc1cccc(-c2cnc(C(O)c3ccc4c(c3)OCO4)[nH]2)c1` (stereo unspecified), the inhibition is -30.9%.

For the compound `Cc1ccc(Cn2c(C(=O)O)c(CNC(C)CCc3ccccc3)c3ccccc32)cc1` (stereo unspecified), the inhibition was 35.8% (active).

Consider `O=C(Cc1nc(-c2ccccn2)n[nH]1)NC1CCCCCC1`, for which the inhibition is -21.9%.

Regarding `Cn1c(SCc2ccc(Cl)cc2)nnc1-c1ccc2c(c1)OCCO2`, the inhibition is 30.4% (active).

As for `Cc1ccc(S(=O)(=O)Nc2ccc(-c3c[n+]4ccccc4n3C)cc2)cc1`, the inhibition is 21.2%.

For the compound `O=C1COc2ccccc2N1Cc1noc(-c2ccccc2)n1`, the inhibition was 11.5%.

For `CCCc1cc(=O)oc2cc(OC(=O)C3CCN(C(=O)c4ccc(Cl)cc4)CC3)ccc12`, the inhibition is 29.6%.

For the compound `CC(=O)N1CSCC1C(=O)N1CCC2(CC1)CNC(=O)c1ccccc1O2` (stereo unspecified), the inhibition was 6.33%.

Turning to `Cc1ccc(C(C)C(=O)N2CCC(c3nc4ccccc4cc3C(N)=O)CC2)cc1` (stereo unspecified), the inhibition is -3.47%.

For the compound `COc1ccc(CCNC(=O)CSc2cn(CCNC(=O)c3ccccc3C)c3ccccc23)cc1OC`, the inhibition was 36.5% (active).

Consider `CCOc1ccc(Nc2nc(O)c(CC(=O)Nc3cccc(C)c3)s2)cc1`, for which the inhibition was 33.8% (active).

In the case of `O=C(CSc1nnc(-c2ccc3c(c2)OCO3)n1-c1ccccc1)OCC(=O)c1ccccc1`, the inhibition is 69.9% (active).

As to `CC(CCc1ccccc1)NC(=O)c1cc2cc(Oc3ccccc3)ccc2[nH]1` (stereo unspecified), the inhibition is 8.29%.

On to `Cc1ccc(CNC(=O)c2nc(-c3cn(-c4ccc(Br)cc4)nc3C)no2)o1`, for which the inhibition was 30.2% (active).

Take `C[C@@H]1O[C@@H](OC2[C@H](Oc3cc(O)c4c(c3)OC(c3ccc(O)cc3)CC4=O)O[C@H](CO)[C@@H](O)[C@@H]2O)[C@H](O)[C@H](O)[C@H]1O` (stereo partly specified): the inhibition is 33% (active).

As for `Cc1ccccc1CNC(=O)N1CCC2(CC1)NC(=O)[C@H]1CN(c3ncccn3)C[C@H]12`, the inhibition is 25.7%.

For `Cc1nn(-c2ccccc2)c2c1c(C)c(CCC(=O)N1CCN(c3ccc(F)cc3)CC1)c(=O)n2C`, the inhibition was -7.59%.

As to `Cc1cc(=O)n(CC(=O)NCc2ccccc2)c(N2CCCC2)n1`, the inhibition is 0.241%.

As to `O=C(Cc1ccccc1)N1CCN(c2ccc(N3CCCC3)nn2)CC1`, the inhibition is -15.8%.

On to `CC(C)C(=O)N1CCN(C(=O)Cc2ccccc2)CC2(CC(=O)N(C)C2)C1` (stereo unspecified), for which the inhibition is 17%.

`C=C1C(=O)O[C@H]2C=C(C)C=C[C@@]3(C)CC[C@@]1(O)[C@H]23`: the inhibition was 7.94%.

For `Cc1cc(=O)c2c(O)cccc2o1`, the inhibition was -221%.

As for `CC(C)C(=O)Nc1nc2cc(NS(=O)(=O)c3ccccc3)ccc2s1`, the inhibition was 36.4% (active).

Take `Clc1ccc(C[n+]2cc(-c3ccc(Cl)cc3)n3c2CCC3)cc1`: the inhibition is 34.1% (active).

`O=C(CNC(c1ccccc1)c1ccccc1)Nc1ccc(F)cc1`: the inhibition is 13.6%.

In the case of `CC(=O)N1CCCc2ccc(NC(=O)c3cccc([N+](=O)[O-])c3)cc21`, the inhibition was 16.5%.

Consider `CCN1Cc2c(C(=O)NCCC(C)C)ncn2-c2ccccc2S1(=O)=O`, for which the inhibition was -4.42%.

`O=C(Cn1cnc2ccccc21)N1CCCc2ccccc21`: the inhibition was -7.37%.

In the case of `CC(=O)Nc1ccc(S(=O)(=O)N2CCC(CN3CCCC(C)C3)CC2)cc1` (stereo unspecified), the inhibition was -7.71%.

Consider `O=S(=O)(c1ccccc1)N1CCC(n2cnnc2-c2ccccc2)CC1`, for which the inhibition is -0.303%.

Turning to `CC(C)CN1[C@H]2CCN(C(=O)c3ccccc3)CC[C@@H]2Oc2ccccc2S1(=O)=O`, the inhibition was 16.5%.

In the case of `Cc1cccc(NC(=O)c2csc(-c3cn(C)c4ncccc34)n2)c1`, the inhibition is -7.75%.

`Cn1nc(C(=O)Nc2ccc(F)cc2)c(=O)c2ccccc21`: the inhibition was -0.148%.

Consider `CCOc1ccc(N(CC(=O)Nc2ccc(S(=O)(=O)Nc3cc(C)ccc3C)cc2)S(C)(=O)=O)cc1`, for which the inhibition was 1.87%.

Consider `COc1ccccc1N(Cc1nc2nc(C)cc(C)n2n1)C(=O)c1ccccc1`, for which the inhibition is -0.203%.

Regarding `COc1ccc(C2=CC(c3ccc(Cl)cc3)n3ncc(C(=O)Nc4ccccc4)c3N2)cc1` (stereo unspecified), the inhibition is -15.7%.

In the case of `O=C(Cn1cc(S(=O)(=O)Cc2ccccc2Cl)c2ccccc21)N1CCCCCC1`, the inhibition is -0.265%.

With `CCCCCCSc1ncnc2c1sc1nc(-c3ccccc3)c3c(c12)CC(C)(C)OC3`, the inhibition is -3.25%.
